# Shown are actives, neighbours in structure and some others; about 4.1% of the full set was active somewhere.
# hgDAF-12 ag = activates the H. glycines DAF-12 receptor ligand-binding domain | HEK293 GAL4-hgDAF12 UAS-luciferase reporter, agonist luminescence; normalized to butyrate control | activation, % at 6.8 µM | 1.8% of 370,000 active;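 active = activation above a cutoff set at the mean of all screened compounds plus 3 SD, cut at about 10% in these data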;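 note: 0% = DMSO wells and 100% = sodium butyrate wells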
# DAX1 inh-1 = inhibitors of DAX1 repression of SF-1 activated StAR promoter; HEK293T StAR-luciferase reporter, SF-1/DAX-1 repression relief; inhibition, % at 6.8 µM; 1.1% of 370,000 active; AID 652010;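 active = inhibition above the mean over all tested compounds plus 3 SD, cut at about 3.6% in these data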;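 note: 0% = DAX-1 cells with DMSO and 100% = cells lacking DAX-1 with DMSO; higher inhibition means more luminescence from relief of DAX-1 repression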
# DAX1 inh-2 = inhibits human nuclear receptor DAX1; P51843; HEK293 Gal4-DAX1 luciferase reporter, luminescence; inhibition, % at 6.75 µM; 0.99% of 340,000 active;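 active = inhibition above the mean over all tested compounds plus 3 SD, cut at about 4.2% in these data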;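 note: 0% = DAX1-transfected cells with DMSO and 100% = empty-vector control cells with DMSO; inhibition shows as a rise in luminescence from relieved DAX1 repression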
# Target sequence (P51843 207-470 limits assumed): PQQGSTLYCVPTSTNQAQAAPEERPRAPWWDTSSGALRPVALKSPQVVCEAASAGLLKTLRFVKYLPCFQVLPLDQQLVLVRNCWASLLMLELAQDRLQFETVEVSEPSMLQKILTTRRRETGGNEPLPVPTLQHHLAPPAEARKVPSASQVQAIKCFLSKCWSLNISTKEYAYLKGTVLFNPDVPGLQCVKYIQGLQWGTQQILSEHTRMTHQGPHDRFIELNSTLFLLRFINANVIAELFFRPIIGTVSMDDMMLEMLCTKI
# hcDAF-12 act = H. contortus DAF-12 activation, primary screen; activation, % at 6.8 µM; HEK293 hcDAF-12 lit1-tk-luc reporter, luminescence; 0% DMSO, 100% Δ7-dafachronic acid; AID 652067; 1.4% of 370,000 active;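 active = activation above the mean of all tested compounds plus 3 SD, cut at about 5.5% in these data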;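 note: 100% = response to 3 µM Δ7-dafachronic acid high control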
# ssDAF-12 act = activates DAF-12 receptor from parasite S. stercoralis. HEK293 ssDAF-12/GRIP1 lit1-tk-luc reporter, luminescence; % of 3 µM dafachronic acid response. activation, % at 6.8 µM. 1% of 370,000 active. AID 652126;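 active = activation above the mean over all tested compounds plus 3 SD, cut at about 0.9% in these data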;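 note: 0% = DMSO-only wells and 100% = 3 µM delta7-dafachronic acid wells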
# * = called active by the depositor; x = no result given.
SMILES,hgDAF-12 ag,DAX1 inh-1,DAX1 inh-2,hcDAF-12 act,ssDAF-12 act
Cc1ccc(S(=O)(=O)N2CC3(O)CN(C(=O)OC(C)C)N(C(=O)OC(C)C)CC3(OC(=O)NCC3CCCCC3)C2)cc1 (centres undefined),-1.0,-0.7,0.1,-0.4,-1.3
CNC(=O)c1c(Br)cnn1-c1ccc(C)cc1,12.2*,3.7*,0.8,3.5,-0.7
O=C(O)CCc1ccc(-c2cccs2)n1NC(=O)c1cccs1,-3.8,-0.1,4.5*,-0.9,-1.5
Cc1cc(/C=C2\C(=N)N3N=CSC3=NC2=O)c(C)n1Cc1ccccc1,6.7,2.2,5.4*,3.3,0.4
Cc1cc(Nc2cccc([N+](=O)[O-])c2)cc(=O)n1-c1cccc([N+](=O)[O-])c1,-4.2,-1.1,x,-1.8,-1.4
Cc1ccc(SCc2cc(=O)[nH]c(Nc3nc(C)c4ccccc4n3)n2)cc1,-1.1,-0.1,0.4,6.1*,0.0
O=C(Nc1ccccc1Oc1ccccc1)c1cc([N+](=O)[O-])ccc1Cl,0.7,-1.7,-1.6,-1.5,-2.0
CCCCSc1nnc(-c2ccccc2N)c(=O)[nH]1,11.1*,0.9,0.2,5.9*,-0.3
C#CCN1CC(COCCCC)Oc2cccc(F)c2S1(=O)=O (centres undefined),-1.5,0.0,x,-0.5,-1.0
CCOC(=O)NNc1nncc2ccccc12,-0.5,2.8,0.3,-0.2,-1.1
Nc1cccc2c1C(=O)N(c1ccccc1)C2=O,4.4,-0.2,3.2,0.8,-0.8
Cc1ccc(-c2cc(NC(=O)CCl)n(-c3ccccc3)n2)cc1,-3.4,-1.6,-1.0,-1.1,-1.3
CCN1CCN(C(=S)c2ccc(O)cc2)CC1,0.8,1.2,7.5*,-0.7,-1.8
c1cncc(CNc2nc(-c3cccnc3)nc3ccccc23)c1,0.5,-0.8,-0.3,-0.5,-1.3
CCn1c(/C=C/c2ccccc2[N+](=O)[O-])nc2ccccc2c1=O,-0.6,-0.5,-0.1,-1.1,-1.1
COc1ccc(CC(=O)NCC(=O)N/N=C/c2sccc2C)cc1,1.1,-0.1,-0.5,6.4*,-1.3
CC(C)[C@H](NC(=O)OCc1ccccc1)C(=O)N[C@@H](Cc1ccccc1)C1(O)CN(C)C(C(=O)NCc2ccccn2)CO1 (some centres undefined),-2.0,x,x,-0.9,-1.6
Cc1ccc(N2C(=O)c3ccccc3C2Nc2cccnc2)nc1 (centres undefined),9.2,-0.3,1.1,1.8,-1.3
COCCCNCCOCCOc1ccc(C)cc1Br,0.1,-0.3,-0.6,5.7*,-0.5
Nc1ccn([C@@H]2O[C@H](C(=O)N[C@H](Cc3ccccc3)C(=O)N3CCN(C(=O)N4CCCCC4)CC3)[C@@H](O)[C@H]2O)c(=O)n1,-2.1,2.3,x,-1.7,-0.8
COC(=O)[C@]12C[C@H](CC(=O)NCc3ccc(OC)c(OC)c3)C(=O)N(Cc3cccc4ccccc34)C1=C[C@H](C1CCCC1)O[C@@H]2C,1.7,-1.1,x,-3.8,-1.0
Cc1ccc(NC(=O)CSc2nnc(-c3cccnc3)o2)c(C)c1,-1.2,0.8,4.4*,-0.2,-0.6
Cn1c(/C=C/c2ccccc2[N+](=O)[O-])nc2ccccc2c1=O,2.9,-0.6,4.5*,-0.5,-0.8
O=c1c2c(n3nnnc3n1Cc1ccc(Cl)cc1)-c1ccccc1CC21CCCC1,-1.9,0.2,x,-1.2,-1.3
S=c1nc[nH]c2c1[nH]c1ccccc12,0.0,0.4,2.1,4.9,0.5
SMILES,hgDAF-12 ag,DAX1 inh-1,DAX1 inh-2,hcDAF-12 act,ssDAF-12 act
COc1ccc2cc(C3(C)NC(=O)N(CC(=O)N4CCCCC4)C3=O)ccc2c1 (centres undefined),-2.0,4.1*,-1.3,0.6,-1.4
O=c1[nH]c(CSc2ccccn2)nc2c1oc1ccccc12,12.3*,4.4*,-1.2,4.2,-0.2
O=C(COC(=O)c1cc2c(s1)CCC2)Nc1ccc(F)cc1,-2.4,-0.2,4.5*,1.7,0.1
O=C(NCCCN1CCOCC1)c1ccccc1N1C(=O)[C@@H]2Cc3c([nH]c4ccccc34)C(c3ccccc3)N2C1=O (some centres undefined),3.9,0.0,x,5.8*,-0.4
CCOC(=O)C1=C(C(=O)OCC)C2N(Cc3ccc(C(F)(F)F)cc3)c3ccccc3[C@@]23C[C@@H](C(=O)OC)N(S(=O)(=O)c2ccccc2C)C3=N1 (some centres undefined),1.1,1.5,x,0.6,-0.8
CCOC(=O)CN1C(=O)S/C(=C/c2ccc(O)c([N+](=O)[O-])c2)C1=O,-0.6,-0.7,5.9*,1.3,-1.9
COc1ccccc1N1CCN(S(=O)(=O)c2cc(C(F)(F)F)cc(C(F)(F)F)c2)CC1,2.7,0.1,7.7*,-1.6,-1.2
O=C(NNc1nc2c(F)cc(F)cc2s1)c1ccccc1,0.0,0.8,0.4,0.2,-0.7
